SMILES strings stand for the structures. Some structures have more than one record in an assay (separate samples or runs), and their calls can disagree. Active and inactive are the calls of the source. Rule for the calls: active = hit-call score of the fitted dose curve at least 0.9, where 1 is the maximum; inactive = score below 0.9.

Sequence of Transcription factor E2F1 (Homo sapiens) (Q01094 whole entry, looked up): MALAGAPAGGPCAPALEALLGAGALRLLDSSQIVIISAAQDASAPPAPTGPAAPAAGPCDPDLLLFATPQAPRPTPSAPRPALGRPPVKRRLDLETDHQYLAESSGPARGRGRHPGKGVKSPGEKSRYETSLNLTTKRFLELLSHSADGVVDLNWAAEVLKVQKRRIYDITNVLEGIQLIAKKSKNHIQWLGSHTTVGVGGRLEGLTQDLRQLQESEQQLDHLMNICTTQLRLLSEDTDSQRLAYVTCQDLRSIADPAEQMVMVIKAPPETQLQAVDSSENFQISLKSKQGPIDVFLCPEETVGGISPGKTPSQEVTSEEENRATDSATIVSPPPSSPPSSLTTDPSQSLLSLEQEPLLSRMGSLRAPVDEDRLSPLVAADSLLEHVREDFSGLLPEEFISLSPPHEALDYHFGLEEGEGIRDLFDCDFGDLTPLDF
Sequence of Retinoic acid receptor alpha (Homo sapiens) (P10276 whole entry, looked up): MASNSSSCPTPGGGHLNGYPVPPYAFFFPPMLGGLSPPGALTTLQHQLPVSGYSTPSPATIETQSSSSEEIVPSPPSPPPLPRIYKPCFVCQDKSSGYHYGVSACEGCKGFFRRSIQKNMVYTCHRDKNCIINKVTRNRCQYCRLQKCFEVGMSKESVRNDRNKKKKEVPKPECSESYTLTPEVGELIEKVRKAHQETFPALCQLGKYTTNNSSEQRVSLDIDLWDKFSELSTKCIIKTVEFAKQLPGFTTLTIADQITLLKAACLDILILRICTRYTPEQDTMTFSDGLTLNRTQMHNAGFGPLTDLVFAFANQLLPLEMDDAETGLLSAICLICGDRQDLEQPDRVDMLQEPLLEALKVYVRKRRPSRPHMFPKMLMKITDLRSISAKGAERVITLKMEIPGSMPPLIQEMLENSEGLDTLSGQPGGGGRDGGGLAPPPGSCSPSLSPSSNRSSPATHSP

The first assay concerns the target Retinoic acid receptor alpha (Homo sapiens) (UniProt P10276). Nature of the assay: ATG_DR5_RAR_CIS: Attagene CIS-FACTORIAL HepG2 Assay for human Retinoic Acid Receptor Alpha (RARE), DR5 submotif (AID 2282934).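 For AC50: reporter responds to endogenous RAR alpha beta and gamma in HepG2 not RARA alone.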 The following applies: HepG2 Attagene cis-factorial RARE DR5 reporter, mRNA; actives raise or lower the signal. The method, boiled down:
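After 24 h of chemical exposure, transiently transfected HepG2 cells were lysed for total RNA; the DR5-regulated reporter transcript was quantified via RT-PCR and capillary electrophoresis, with activity fitted bidirectionally against DMSO.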
Turning to `CN(Cc1cnc2nc(N)nc(N)c2n1)c1ccc(C(=O)N[C@@H](CCC(=O)O)C(=O)O)cc1`, the compound was classed as inactive. Still for that read-out and setting: under `CCCCCCCCCCCC[N+](C)(C)Cc1ccccc1` stands “inactive”; under `Cc1ccc(C(=O)c2ccccc2)cc1`, “inactive”. The same measure, in the same setting: under `O=CC(F)(F)C(F)(F)C(F)(F)C(F)F` stands “inactive”; under `C[C@]12CC[C@@H]3c4ccc(O)cc4CC[C@H]3[C@@H]1C[C@@H](O)[C@@H]2O`, “inactive”; under `O=C1NS(=O)(=O)c2ccccc21`, “inactive”. For the compound `CC(C)(C)c1ccc(O)c(O)c1`, the outcome was inactive.

Turning to `CCCCCCCCCCCC(=O)O`, the AC50 (commonly the midpoint of the concentration-response curve, whichever way the signal moves) is 100 µM (active) and the outcome was inactive. For the compound `Cc1[nH]nc2c1N=C(c1ccccc1Cl)c1cc([N+](=O)[O-])ccc1N2`, the outcome was inactive. As to `O=C1OC2(c3ccccc31)c1cc(I)c(O)c(I)c1Oc1c2cc(I)c(O)c1I`, the outcome was inactive. Same read-out and setting: under `CC(O)COc1ccccc1` (configuration not stated) stands “inactive”; under `CN(C)CCOC(c1ccccc1)c1ccccc1`, “inactive”.

As for `N=C(N)c1ccc(OCCCCCOc2ccc(C(=N)N)cc2)cc1`, the call was inactive. For the compound `Cc1ccc2ccc3ccc(C)cc3c2c1`, the result was inactive. The same measure, in the same setting: under `O=C(c1ccccc1)c1ccccc1` stands “inactive”. Same read-out and setting: under `COCN(COC)c1nc(N(COC)COC)nc(N(COC)COC)n1` stands “inactive”. As for `CC(C)c1c(C(=O)Nc2ccccc2)c(-c2ccccc2)c(-c2ccc(F)cc2)n1CC[C@@H](O)C[C@@H](O)CC(=O)O`, the concentration at half-maximal activity (AC50) is 161 µM (active) and the result was inactive. With `Cc1ccccc1C(OCCN(C)C)c1ccccc1` (configuration not stated), the result was inactive. Still for that read-out and setting: under `CCCCCCCCCCCCCCC` stands “inactive”; under `CC(C)C=O`, “inactive”. Turning to `O=C(NO)c1ccccc1`, the AC50 was 13.7 µM (active) [middle of 4 runs]. In the case of `CS(=O)(=O)c1ccc([C@@H](CC2CCCC2)C(=O)Nc2cnccn2)cc1Cl`, the compound was classed as inactive.

With `CC(=O)Nc1ccc(O)cc1`, the outcome was inactive. Still for that read-out and setting: under `OCC(CO)(CBr)CBr` stands “inactive”.

`CCN(CC)CC`: the call was inactive.

As to `c1cnc2c(c1)ccc1cccnc12`, the compound was classed as inactive.

`CCCCc1ccc2ccccc2c1S(=O)(=O)O`: the compound was classed as inactive.

The target of the next assay is Transcription factor E2F1 (Homo sapiens) (UniProt Q01094). The assay is described as follows: ATG_E2F_CIS: Attagene CIS-FACTORIAL HepG2 Assay for human E2F Transcription Factor 1 (AID 2282935). Conditions: HepG2 Attagene cis-reporter, E2F reporter RNA transcripts; actives raise or lower the signal. The method, boiled down:
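Transient MRTU transfection of HepG2; 24 h compound exposure; RNA → oligo(dT) RT → PCR → FAM label → HpaI cut → CE fluorescence. Gain/loss of signal fit against DMSO.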
Regarding `CN(Cc1cnc2nc(N)nc(N)c2n1)c1ccc(C(=O)N[C@@H](CCC(=O)O)C(=O)O)cc1`, the outcome was inactive. For `CCCCCCCCCCCC[N+](C)(C)Cc1ccccc1`, the compound was called inactive. On the same count and under the same terms, under `Cc1ccc(C(=O)c2ccccc2)cc1` stands “inactive”; under `O=CC(F)(F)C(F)(F)C(F)(F)C(F)F`, “inactive”. Take `C[C@]12CC[C@@H]3c4ccc(O)cc4CC[C@H]3[C@@H]1C[C@@H](O)[C@@H]2O`: the outcome was inactive. Still for that read-out and setting: under `O=C1NS(=O)(=O)c2ccccc21` stands “inactive”. The same measure, in the same setting: to `Cc1cc(C(C)(C)C)c(O)c(C(C)(C)C)c1` belongs “inactive”; to `CC(C)(C)c1ccc(O)c(O)c1`, “inactive”; to `CCCCCCCCCCCC(=O)O`, “inactive”. Turning to `Cc1[nH]nc2c1N=C(c1ccccc1Cl)c1cc([N+](=O)[O-])ccc1N2`, the call was inactive. As for `CCCCC=O`, the result was inactive. Take `CN(C)c1ccc(C(=C2C=CC(=[N+](C)C)C=C2)c2ccccc2)cc1`: the result was inactive. Regarding `O=C1OC2(c3ccccc31)c1cc(I)c(O)c(I)c1Oc1c2cc(I)c(O)c1I`, the result was inactive. On the same count and under the same terms, to `CC(O)COc1ccccc1` (configuration not stated) belongs “inactive”. On the same count and under the same terms, to `CN(C)CCOC(c1ccccc1)c1ccccc1` belongs “inactive”. Same read-out and setting: under `N=C(N)c1ccc(OCCCCCOc2ccc(C(=N)N)cc2)cc1` stands “inactive”; under `CCCCC(CC)C(=O)O` (configuration not stated), “inactive”; under `Cc1ccc2ccc3ccc(C)cc3c2c1`, “inactive”. Consider `O=C(c1ccccc1)c1ccccc1`, for which the result was inactive. Consider `COCN(COC)c1nc(N(COC)COC)nc(N(COC)COC)n1`, for which the result was inactive. `CC(C)c1c(C(=O)Nc2ccccc2)c(-c2ccccc2)c(-c2ccc(F)cc2)n1CC[C@@H](O)C[C@@H](O)CC(=O)O`: the compound was called inactive.

As to `Cc1ccccc1C(OCCN(C)C)c1ccccc1` (configuration not stated), the call was inactive. Still for that read-out and setting: to `O=C(CCCN1CCC(O)(c2ccc(Cl)cc2)CC1)c1ccc(F)cc1` belongs “inactive”; to `CCCCCCCCCCCCCCC`, “inactive”.

For `CC(C)C=O`, the result was inactive. In the case of `NC(=NCCCCCCN=C(N)/N=C(\N)Nc1ccc(Cl)cc1)/N=C(\N)Nc1ccc(Cl)cc1`, the AC50 was 48.6 µM (active) and the outcome was inactive. As to `O=C(NO)c1ccccc1`, the outcome was inactive. On the same count and under the same terms, to `CCCCc1oc2ccccc2c1C(=O)c1cc(I)c(OCCN(CC)CC)c(I)c1` belongs “inactive”; to `CS(=O)(=O)c1ccc([C@@H](CC2CCCC2)C(=O)Nc2cnccn2)cc1Cl`, “inactive”. As to `O=C(CC(=O)C(F)(F)C(F)(F)C(F)(F)F)c1cccs1`, the compound was classed as inactive. Turning to `C=C(c1ccc(C(=O)O)cc1)c1cc2c(cc1C)C(C)(C)CCC2(C)C`, the concentration at half-maximal activity (AC50) was 31 µM (active) and the outcome was inactive. Regarding `CC(=O)Nc1ccc(O)cc1`, the compound was classed as inactive.

As to `OCC(CO)(CBr)CBr`, the compound was called inactive.

Turning to `CCN(CC)CC`, the call was inactive. For `c1cnc2c(c1)ccc1cccnc12`, the compound was called inactive. Same read-out and setting: under `CCCCc1ccc2ccccc2c1S(=O)(=O)O` stands “inactive”.
